Assay [1] in a line: NCI Yeast Anticancer Drug Screen. Data for the rad50 strain (AID 155).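 Further: 0% = growth of vehicle-only cultures of the same strain.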 The following applies: S. cerevisiae rad50 strain growth inhibition, hits give high values. Summed up:
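Vehicle-treated cultures provide the reference for the growth inhibition reported for compound-exposed, repair-deficient yeast.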

The nature of assay [2]: NCI Yeast Anticancer Drug Screen. Data for the mec2-1 strain (AID 157). To be noted: S. cerevisiae mec2-1 strain, hits give high values. A digest of the protocol: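 Using mec2-1 yeast: add compound, measure growth, express inhibition versus vehicle-treated cultures.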
Assay [3] in a line: NCI Yeast Anticancer Drug Screen. Data for the sgs1 mgt1 strain (AID 161).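 Further: 0% = growth of cultures given vehicle only.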 The following applies: S. cerevisiae sgs1 mgt1 strain, hits give high values. A digest of the protocol:
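Percent growth inhibition was derived by comparing compound-exposed mutant yeast with vehicle-exposed cultures. The strain carries alterations in DNA damage repair.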

Assay [4] can be described thus: NCI Yeast Anticancer Drug Screen. Data for the cln2 rad14 strain (AID 165).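 Further: 0% = growth equal to vehicle treated cultures.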 The following applies: S. cerevisiae cln2 rad14 strain, hits give high values. A digest of the protocol:
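Yeast strain cln2 rad14, bearing defects in cell cycle control and DNA repair, serves as the test system; values reflect growth inhibition compared with vehicle.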

Assay [5] is described as follows: NCI Yeast Anticancer Drug Screen. Data for the bub3 strain (AID 167). To be noted: S. cerevisiae bub3 mutant strain, hits give high values. A digest of the protocol: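 Mutant yeast screening strain plus compound; vehicle-treated cultures serve as the 0% inhibition reference.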
Assay [6] in a line: NCI Yeast Anticancer Drug Screen. Data for the mlh1 rad18 strain (AID 175). To be noted: S. cerevisiae mlh1 rad18 strain growth inhibition, hits give high values. Summed up: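 Steps: expose repair-defective yeast to compound; measure growth; express inhibition against vehicle-treated controls.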
The mark [7] stands for this setting: at 5.0 µM (retest, dose inferred, filed as 0.5).
The mark [8] stands for this setting: at 50.0 µM (retest, dose inferred, filed as 5.0).

The structures appear in SMILES notation. About 79,000 compounds went through this panel and 15% of them were active in at least one assay; those are over-represented in the sample as a whole. A number with no mark means an inactive call. Calls of active or inactive are those of the source. No stated cut-off is given here; in the data, active means growth inhibition above about 70%; inactive means the rest.

Growth inhibition data for 7 molecules are collected here from PubChem BioAssay (NCI).

Turning to `O=[N+]([O-])c1ccc(CCCl)c(CCl)c1`, the growth inhibition in assay [1] (setting [7]) is -150%; in assay [1] (setting [8]), 94% (active); in assay [1] (at 50.0 µM), 97.4% (active); in assay [2] (setting [7]), -48%; in assay [2] (setting [8]), 94% (active); in assay [2] (at 50.0 µM) it was 98.8% (active). Also, the growth inhibition in assay [3] (setting [7]) was -51%; in assay [3] (setting [8]), 91% (active); in assay [3] (at 50.0 µM) it was 91% (active); in assay [4] (setting [7]) it was -50%; in assay [4] (setting [8]), 92% (active); in assay [4] (at 50.0 µM), 96.4% (active). Further, the growth inhibition in assay [5] (setting [7]) is -55%; in assay [5] (setting [8]), 79% (active); in assay [5] (at 50.0 µM), 90.3% (active); in assay [6] (setting [7]) it was -111%; in assay [6] (setting [8]), 92% (active); in assay [6] (at 50.0 µM), 89% (active).

Turning to `COc1ccc2ccccc2c1Cc1c(OC)ccc2ccccc12`, the growth inhibition was -2% in assay [1] (setting [7]); 98% (active) in assay [1] (setting [8]); -11.7% in assay [1] (at 50.0 µM); -2% in assay [2] (setting [7]); 98% (active) in assay [2] (setting [8]); 8.65% in assay [2] (at 50.0 µM). Besides, the growth inhibition in assay [3] (setting [7]) was -2%; in assay [3] (setting [8]), 98% (active); in assay [3] (at 50.0 µM) it was -2.7%; in assay [4] (setting [7]) it was -15%; in assay [4] (setting [8]) it was 98% (active); in assay [4] (at 50.0 µM), 7.65%. Further, the growth inhibition in assay [5] (setting [7]) was -5%; in assay [5] (setting [8]), 98% (active); in assay [5] (at 50.0 µM) it was -6.35%; in assay [6] (setting [7]) it was 0%; in assay [6] (setting [8]), 98% (active); in assay [6] (at 50.0 µM), 9.35%.

As to `COc1ccc(C2=Nc3cc(C)c(C)cc3NC(c3ccccc3)C2)cc1` (stereo unspecified), the growth inhibition is 11% in assay [1] (setting [7]); 11% in assay [1] (setting [8]); 43.2% in assay [1] (at 50.0 µM); 7% in assay [2] (setting [7]); 7% in assay [2] (setting [8]); 69.8% in assay [2] (at 50.0 µM). Further, the growth inhibition is 21% in assay [3] (setting [7]); 21% in assay [3] (setting [8]); 66.9% in assay [3] (at 50.0 µM); 1% in assay [4] (setting [7]); 1% in assay [4] (setting [8]); 9.5% in assay [4] (at 50.0 µM). The growth inhibition was 35% in assay [5] (setting [7]); 35% in assay [5] (setting [8]); 74.7% (active) in assay [5] (at 50.0 µM); 19% in assay [6] (setting [7]); 19% in assay [6] (setting [8]); 51% in assay [6] (at 50.0 µM).

As for `O=S(=O)(Nc1ccccc1)c1ccccc1C(O)(c1ccccc1)c1ccccc1`, the growth inhibition in assay [1] (setting [7]) is 6%; in assay [1] (setting [8]), 71% (active); in assay [1] (at 50.0 µM), 93.6% (active); in assay [2] (setting [7]) it was -15%; in assay [2] (setting [8]), 94% (active); in assay [2] (at 50.0 µM) it was 73.1% (active). Also, the growth inhibition in assay [3] (setting [7]) was -179%; in assay [3] (setting [8]), 48%; in assay [3] (at 50.0 µM), 92.1% (active); in assay [4] (setting [7]), -2%; in assay [4] (setting [8]) it was 82% (active); in assay [4] (at 50.0 µM), 85.2% (active). The growth inhibition in assay [5] (setting [7]) was 15%; in assay [5] (setting [8]), 96% (active); in assay [5] (at 50.0 µM), 81.2% (active); in assay [6] (setting [7]), -21%; in assay [6] (setting [8]), 92% (active); in assay [6] (at 50.0 µM) it was 95.5% (active).

In the case of `N=C(N)Cc1ccc(NC(=O)c2ccc(C(=O)Nc3ccc(CC(=N)N)cc3)cc2)cc1`, the growth inhibition in assay [1] (setting [7]) was 3%; in assay [1] (setting [8]) it was -8%; in assay [1] (at 50.0 µM) it was 21.4%; in assay [2] (setting [7]), 2%; in assay [2] (setting [8]), 14%; in assay [2] (at 50.0 µM) it was 34.2%. Moreover, the growth inhibition in assay [3] (setting [7]) was -11%; in assay [3] (setting [8]), -21%; in assay [3] (at 50.0 µM) it was 78.4% (active); in assay [4] (setting [7]), -7%; in assay [4] (setting [8]), -16%; in assay [4] (at 50.0 µM), 14.7%. In addition, the growth inhibition in assay [5] (setting [7]) is -3%; in assay [5] (setting [8]) it was -11%; in assay [5] (at 50.0 µM), 56.3%; in assay [6] (setting [7]), 2%; in assay [6] (setting [8]), -49%; in assay [6] (at 50.0 µM), 27.9%.

In the case of `CCOc1ccc2c(c1)[n+]([O-])c(-c1ccccc1)c(N)[n+]2[O-]`, the growth inhibition in assay [1] (setting [7]) is 23%; in assay [1] (setting [8]), 98% (active); in assay [1] (at 50.0 µM), 99.2% (active); in assay [2] (setting [7]), 28%; in assay [2] (setting [8]), 99% (active); in assay [2] (at 50.0 µM), 99.3% (active). For the same molecule, the growth inhibition is 27% in assay [3] (setting [7]); 99% (active) in assay [3] (setting [8]); 99.2% (active) in assay [3] (at 50.0 µM); 37% in assay [4] (setting [7]); 98% (active) in assay [4] (setting [8]); 98.6% (active) in assay [4] (at 50.0 µM). For the same molecule, the growth inhibition in assay [5] (setting [7]) is 69%; in assay [5] (setting [8]), 99% (active); in assay [5] (at 50.0 µM) it was 99.1% (active); in assay [6] (setting [7]) it was 66%; in assay [6] (setting [8]) it was 98% (active); in assay [6] (at 50.0 µM) it was 98.8% (active).

With `O=C1c2ccccc2C(=O)c2sc(Nc3cc(Cl)ccc3Cl)nc21`, the growth inhibition in assay [1] (setting [7]) was 58%; in assay [1] (setting [8]) it was 98% (active); in assay [1] (at 50.0 µM), 82.3% (active); in assay [2] (setting [7]) it was 72% (active); in assay [2] (setting [8]), 99% (active); in assay [2] (at 50.0 µM) it was 88.2% (active). For the same molecule, the growth inhibition is 67% in assay [3] (setting [7]); 99% (active) in assay [3] (setting [8]); 88.3% (active) in assay [3] (at 50.0 µM); 52% in assay [4] (setting [7]); 97% (active) in assay [4] (setting [8]); 86.5% (active) in assay [4] (at 50.0 µM). For the same molecule, the growth inhibition is 87% (active) in assay [5] (setting [7]); 98% (active) in assay [5] (setting [8]); 83.8% (active) in assay [5] (at 50.0 µM); 63% in assay [6] (setting [7]); 98% (active) in assay [6] (setting [8]); 90.5% (active) in assay [6] (at 50.0 µM).
